Assay [1] in a line: qHTS assay for small molecules that induce genotoxicity in human embryonic kidney cells expressing luciferase-tagged ATAD5 (AID 651632). Note: nearly all actives have a fitted effect of over 15% in size. Summed up: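 Quantitative HTS in HEK293T expressing luciferase-tagged ATAD5, whose levels rise upon DNA damage. Exposure ran 16 hr at 37C and 5% CO2, with luminescence read 30 min after Amplite addition at room temperature.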
Background: Quantitative high-throughput screening tests each substance at several concentrations.

Assay [2] is described as follows: qHTS assay for small molecule agonists of the p53 signaling pathway - cell viability (AID 651633; calls by dose curve; note: nearly all actives have a fitted effect of over 30% in size; note: potency is the fitted concentration of half-maximal effect). The essentials:
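p53RE-bla cells were treated with compound for 16 hours at 37 C. Cytotoxicity was then measured as CellTiter-Glo luminescence after 30 min at room temperature.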

Assay [3] in a line: qHTS assay for small molecules that induce genotoxicity in human embryonic kidney cells expressing luciferase-tagged ATAD5 - cell viability (AID 651634; calls by dose curve; note: nearly all actives have a fitted effect of over 25% in size; note: potency is the fitted concentration of half-maximal effect). The essentials: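 After 15.5 hr incubation with compound at 37C, 5% CO2, HEK293T ATAD5-luciferase cells received CellTiter-Fluor reagent; fluorescence intensity was quantified following 30 min at 37C.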
Assay [4] is described as follows: qHTS assay for small molecule disruptors of the mitochondrial membrane potential - cell viability (AID 720634; calls by dose curve; note: nearly all actives have a fitted effect of over 20% in size; note: potency is the fitted concentration of half-maximal effect). Summed up: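 ATP-based luminescent viability readout (CellTiter-Glo, 30 min, room temperature) in HepG2 cells multiplexed with the m-MPI membrane potential dye; compound exposure lasted 1 hr at 37 C.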
Assay [5] in a line: qHTS assay to test for compound auto fluorescence at 590 nm (red) in HepG2 cells (AID 720674). The essentials: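 Fluorescence at 590 nm emission following 540 nm excitation was recorded from HepG2 wells one hour after compound transfer, with DMSO-only wells as vehicle and Rose Bengal sodium equivalency as the scale.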
Assay [6] in a line: qHTS assay to test for compound auto fluorescence at 535 nm (green) in HepG2 cells (AID 720675).
Assay [7] in a line: qHTS assay to test for compound auto fluorescence at 460 nm (blue) in HEK293 cells (AID 720678). Summed up:
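After cell attachment (4-5 hr, 37C), compounds were pinned onto HEK293 monolayers in 10% dialyzed FBS medium. The blue channel (405/460 nm) was read following overnight culture. Equivalency was calculated against triamterene.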

Assay [8] can be described thus: qHTS assay to test for compound auto fluorescence at 590 nm (red) in HEK293 cells (AID 720679). The essentials:
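Plates of HEK293 cells (10% dialyzed FBS) are treated with 23 nL compound or DMSO vehicle after a 4-5 hr attachment period, incubated overnight at 37C, and read for red fluorescence at 540/590nm.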

Assay [9] is described as follows: qHTS assay for small molecule disruptors of the mitochondrial membrane potential (AID 720635). Note: potency is the fitted concentration of half-maximal effect. The essentials: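 HepG2 cells exposed to compound 1 hr at 37C, then Mito-MPS dye 30 min. Ratio read of aggregate (540/590 nm) versus monomer (490/535 nm) fluorescence.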

This is an account of results in PubChem BioAssay (Tox21).

Inconclusive results are not listed. Activity calls are given as the source filed them. Unless noted, calls come from the whole dose curve; as a rule, active = well fitted curve in the direction sought with a large enough effect in the repeat runs; inconclusive = weak or mixed curves; inactive = no such curve, though single readings can be large; an effect the other way counts as inactive or inconclusive.

Consider `CCCCC(F)(F)[C@@]1(O)CC[C@H]2[C@@H](CC(=O)[C@@H]2CCCCCCC(=O)O)O1`, for which the Potency entry in assay [1], in assay [2], in [3], in assay [4], in assay [5] and in assay [6] was “inactive” each time. Moreover, the Potency result in assay [7] and in assay [8] was “inactive” throughout.

For `CC1C(=O)CC2C3(C)CCC2(C(C)C(=O)O)C(=O)C13` (stereo not drawn), the Potency result in [1], in [2], in assay [3], in [4], in assay [5] and in assay [6] was “inactive” each time. Further, the Potency entry in assay [7] and in assay [8] was “inactive” throughout.

As for `S=C=Nc1ccc(N=C=S)cc1`, the Potency entry in assay [1], in assay [2], in assay [3], in assay [4], in assay [5] and in [6] was “inactive” each time. In addition, the Potency entry in assay [7] and in [8] was “inactive” in each case.

As for `O=C(NOC[C@H](O)CO)c1ccc(F)c(F)c1Nc1ccc(I)cc1F`, the Potency result in [1], in [2], in assay [3], in [4], in assay [5] and in assay [6] was “inactive” in each case. Further, the Potency entry in [7] and in [8] was “inactive” in each case.

On to `CC(C)NCC(O)COc1ccccc1-n1cccc1` (stereo not drawn), for which the Potency entry in assay [1], in assay [2], in [3], in assay [4], in [5] and in [6] was “inactive” throughout. Also, the Potency result in assay [7] and in assay [8] was “inactive” in each case.

`CC[C@@H](C(=O)[C@@H](C)[C@@H](O)[C@H](C)[C@@H]1O[C@@H]([C@@H](CC)C(=O)O)CC[C@@H]1C)[C@H]1O[C@]2(C=C[C@@H](O)[C@]3(CC[C@@](C)([C@H]4CC[C@](O)(CC)[C@H](C)O4)O3)O2)[C@H](C)C[C@@H]1C`: the Potency result in assay [1], in [2], in assay [4], in assay [5], in assay [6] and in [7] was “inactive” in each case. In addition, the Potency entry in assay [8] was “inactive”. For the same compound, the Potency in assay [3] is 8.41 µM (active).

For the compound `COc1cc(Br)c(C[N+]2(CCOCCC3CCC4CC3C4(C)C)CCOCC2)cc1OC` (stereo not drawn), the Potency entry in [1], in [2], in assay [3], in [4], in assay [5] and in [6] was “inactive” throughout. Moreover, the Potency result in [7] and in assay [8] was “inactive” in each case.

For `CCC(=O)OCC(=O)[C@@]1(OC(=O)CC)[C@@H](C)C[C@H]2[C@@H]3CCC4=CC(=O)C=C[C@]4(C)[C@@]3(Cl)[C@@H](O)C[C@@]21C`, the Potency result in [1], in assay [2], in assay [4], in [5], in assay [6] and in assay [7] was “inactive” in each case. In assay [8], the Potency entry is “inactive”. In addition, in assay [9], the Potency is 21.1 µM (active).

Turning to `CCN(CC)CCC(=O)N1c2ccccc2Sc2ccc(Cl)cc21`, the Potency result in [1], in assay [2], in assay [3], in assay [4], in assay [5] and in [6] was “inactive” throughout. Further, the Potency result in assay [7] and in [8] was “inactive” throughout.

`Cn1c(O)c(N=NC(N)=S)c2ccccc21`: the Potency result in assay [1], in assay [2], in assay [4], in [6], in [7] and in assay [8] was “inactive” in each case. The Potency in assay [9] is 4.95 µM (active).

For `C=C1C(=C/C=C2\CCC[C@]3(C)[C@@H]([C@H](C)CCCC(C)(C)O)CC[C@@H]23)C[C@@H](O)C[C@@H]1O`, the Potency result in assay [1], in [4], in assay [5], in assay [6], in assay [7] and in assay [8] was “inactive” throughout. The values for the Potency in assay [2] and in assay [9] were 21.1 µM (active) and 10.6 µM (active), respectively.

As to `CCCCCCCN(CC)CCCC(O)c1ccc(NS(C)(=O)=O)cc1` (stereo not drawn), the Potency result in assay [1], in [2], in [3], in assay [5], in assay [6] and in assay [7] was “inactive” throughout. In addition, the Potency result in [8] is “inactive”.

For the compound `CCCc1nc(C(C)(C)O)c(C(=O)OCc2oc(=O)oc2C)n1Cc1ccc(-c2ccccc2-c2nn[nH]n2)cc1`, the Potency result in [1], in assay [2], in assay [3], in [9], in assay [5] and in assay [6] was “inactive” throughout. Moreover, the Potency entry in assay [7] and in [8] was “inactive” in each case.

`COC(=O)C1=C(C#N)NC(C)=C(C(=O)OC(C)C)C1c1cccc([N+](=O)[O-])c1` (stereo not drawn): the Potency entry in assay [1], in assay [2], in assay [5], in assay [6], in assay [7] and in assay [8] was “inactive” each time. Besides, the Potency in assay [4] was 11.9 µM (active); in [9] it was 19.7 µM (active).

Consider `OCC(S)CS` (stereo not drawn), for which the Potency result in assay [1], in assay [4], in assay [9], in [5], in [6] and in [7] was “inactive” in each case. In addition, the Potency result in assay [8] was “inactive”. In assay [2], the Potency was 26.6 µM (active).

With `C/C1=C2N=C(/C=C3N=C(/C(C)=C4\[N-]C(C(CC(N)=O)C4(C)CCC(=O)NCC(C)OP(=O)([O-])OC4C(CO)OC(n5cnc6cc(C)c(C)cc65)C4O)C4(C)N=C1C(CCC(N)=O)C4(C)CC(N)=O)C(CCC(N)=O)C\3(C)C)C(CCC(N)=O)C/2(C)CC(N)=O.[CH3-].[Co+3]` (stereo not drawn), the Potency result in [1], in assay [2], in assay [4], in [5], in [6] and in [7] was “inactive” each time. Also, the Potency result in assay [8] is “inactive”. Besides, the Potency in assay [3] is 23.7 µM (active).

For the compound `CCOc1cc(-c2nccc3cc(OC)c(OC)cc23)cc(OCC)c1OCC`, the Potency result in assay [1], in assay [2], in assay [5], in assay [6], in assay [7] and in assay [8] was “inactive” throughout. The Potency in assay [3] was 26.6 µM (active).

As to `O=C(CCCN1CCC(n2c(=S)[nH]c3ccccc32)CC1)c1ccc(F)cc1`, the Potency entry in assay [1], in assay [2], in [4], in assay [9], in [5] and in [6] was “inactive” throughout. For the same compound, the Potency entry in [7] and in assay [8] was “inactive” each time.

Take `CN1CCN(C(c2ccccc2)c2ccc(Cl)cc2)CC1` (stereo not drawn): the Potency entry in assay [1], in assay [2], in [4], in assay [5], in assay [6] and in assay [7] was “inactive” throughout. Also, the Potency result in assay [8] was “inactive”.
